From PubChem BioAssay (Tox21)
Records with an inconclusive call do not appear. Active and inactive are the calls of the source. Unless noted, the call rests on the fitted dose curve; in most records, active means well fitted curve in the direction sought with a large enough effect in the repeat runs; inconclusive means weak or mixed curves; inactive means no such curve, though single readings can be large; an effect the other way counts as inactive or inconclusive.

Columns and labels:
[1] = qHTS assay to identify small molecule antagonists of the androgen receptor (AR) signaling pathway using the MDA cell line in the presence of 0.5 nM R1881 - cell viability counter screen (AID 1259242); further: nearly all actives have a fitted effect of over 45% in size
Procedure, shortened: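 Viability of MDA-kb2 cells was multiplexed with the luciferase AR readout; after 16 hr with compounds and R1881 at 0.5 nM final, CellTiter-Fluor fluorescence was recorded.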

[2] = target: Estrogen receptor (Homo sapiens) (UniProt P03372); assay: qHTS assay to identify small molecule antagonists of the estrogen receptor alpha (ER-alpha) signaling pathway using the BG1 cell line in the presence of 0.1 nM 17-beta-estradiol (AID 1259244); further: nearly all actives have a fitted effect of over 50% in size; further: potency means the concentration at half of the fitted maximal effect
Sequence of Estrogen receptor (Homo sapiens) (P03372 whole entry, looked up): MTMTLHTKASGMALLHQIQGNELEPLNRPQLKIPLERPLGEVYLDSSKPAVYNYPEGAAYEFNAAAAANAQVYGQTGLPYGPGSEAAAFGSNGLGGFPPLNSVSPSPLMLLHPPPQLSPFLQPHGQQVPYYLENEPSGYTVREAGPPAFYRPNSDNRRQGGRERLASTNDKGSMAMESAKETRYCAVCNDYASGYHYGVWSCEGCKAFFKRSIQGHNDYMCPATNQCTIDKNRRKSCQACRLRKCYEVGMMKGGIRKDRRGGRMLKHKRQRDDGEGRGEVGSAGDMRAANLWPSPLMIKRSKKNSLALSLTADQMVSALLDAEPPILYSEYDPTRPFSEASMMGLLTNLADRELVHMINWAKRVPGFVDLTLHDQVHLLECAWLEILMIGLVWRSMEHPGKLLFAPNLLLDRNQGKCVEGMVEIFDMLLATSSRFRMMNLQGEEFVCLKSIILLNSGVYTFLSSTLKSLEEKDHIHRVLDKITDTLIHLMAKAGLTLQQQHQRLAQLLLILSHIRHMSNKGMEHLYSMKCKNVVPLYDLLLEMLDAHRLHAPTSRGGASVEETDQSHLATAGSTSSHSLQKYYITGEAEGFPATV
Procedure, shortened: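 Estradiol at 0.1 nM (final) stimulates the endogenous ER-alpha of VM7Luc4E2 cells carrying an ERE-driven luciferase; compounds are co-incubated 22 h at 37C and luciferase output quantified by luminescence.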

[3] = qHTS assay to identify small molecule phospholipidosis (PLD) inducers (AID 1259344; active means well fitted curve in the direction sought with a large enough effect; an effect the other way counts as inactive or inconclusive)
Procedure, shortened: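 HepG2 cells grown on collagen I take up LipidTOX Red while exposed to compound for 24 h; after fixation they are imaged at 20x and pit metrics are extracted.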

[4] = qHTS assay to identify small molecule HDAC inhibitors (AID 1259364);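 further: wild-type HCT-116 cells with endogenous class I/II HDAC activity; top concentration of the series differs between compounds; nearly all actives have a fitted effect of over 45% in size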
Procedure, shortened: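 Read-out: luminescence of HDAC-Glo I/II reagent, 30 min RT, reflecting class I/II deacetylase activity in whole HCT-116 cells pre-exposed 2 h to DMSO-dissolved compounds.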

[5] = qHTS assay to identify small molecule HDAC inhibitors - cell viability counter screen (AID 1259365); further: series mostly up to about 92 µM; nearly all actives have a fitted effect of over 50% in size
Procedure, shortened: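 After overnight seeding at 1,500 cells per well, wild-type HCT-116 cultures took up compounds in DMSO for 2hr at 37 C. Viable cell content came from luminescence with CellTiter-Glo.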

[6] = qHTS assay to identify small molecule agonists of the sonic hedgehog signaling (Shh) pathway - cell viability counter screen (AID 1259366); further: nearly all actives have a fitted effect of over 50% in size
Procedure, shortened: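 Same-well cytotoxicity read. Gli1-Luc reporter 3T3 cells; compounds 24hr, 37C/5% CO2; CellTiter-Fluor fluorescence.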

[7] = qHTS assay to identify small molecule antagonists of the sonic hedgehog signaling (Shh) pathway - cell viability counter screen (AID 1259367); further: nearly all actives have a fitted effect of over 55% in size
Procedure, shortened: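 After a 4 hr settling period, 3T3 Gli1-Luc cells were treated with DMSO-dissolved chemicals and conditioned medium, kept 24 hr at 37C in 5% CO2, and assayed for viability by CellTiter-Fluor fluorescence following 1 hr reagent incubation.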

[8] = qHTS assay to identify small molecule antagonists of the sonic hedgehog signaling (Shh) pathway (AID 1259369; calls by dose curve; further: nearly all actives have a fitted effect of over 45% in size; further: potency means the concentration at half of the fitted maximal effect)
Procedure, shortened: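 For antagonist detection, the reporter line received test compounds together with conditioned medium, incubated 24hr at 37 C, 5% CO2, then luminescence was recorded following 30min room-temperature luciferase reagent incubation.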

[9] = qHTS assay to identify small molecule agonists of the androgen receptor (AR) signaling pathway in the presence of an antagonist - cell viability counter screen (AID 1259379);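 further: MDA-kb2 human breast cancer cells carrying an MMTV luciferase reporter; series mostly up to about 92 µM; nearly all actives have a fitted effect of over 25% in size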
Procedure, shortened: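 Seed MDA-kb2 at 3,000 cells/well; incubate 5 hr, 37C, 0% CO2. Add nilutamide to 3.0uM final, then pin compounds at 15 concentrations. Incubate 16 hr. Add CellTiter-Fluor at 15 hr, read fluorescence after 1 hr.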

[10] = qHTS assay to identify small molecule agonists of the estrogen receptor beta (ER-beta) signaling pathway - cell viability counter screen (AID 1259380); further: nearly all actives have a fitted effect of over 30% in size; further: potency means the concentration at half of the fitted maximal effect
Procedure, shortened: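 CellTiter-Glo read, 30 min RT, same wells as bla assay; cells ER-beta-UAS-bla HEK293T; 16 hr compound, 37C; medium 2% charcoal-stripped FBS.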

[11] = qHTS assay to identify small molecule antagonists of the estrogen receptor beta (ER-beta) signaling pathway - cell viability counter screen (AID 1259382); further: nearly all actives have a fitted effect of over 55% in size; further: potency means the concentration at half of the fitted maximal effect; on activity change, negative = cytotoxicity: series mostly up to about 92 µM
Procedure, shortened: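 In this multiplexed counter screen, cells were seeded at 2,000 per well in medium with 2% charcoal-stripped FBS and incubated 6 hr before compound and 1nM final E2 were added. Sixteen hours later, ATP-based luminescence reported viability.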

[12] = target: Estrogen receptor (Homo sapiens) (UniProt P03372); assay: qHTS assay to identify small molecule agonists of the estrogen receptor alpha (ER-alpha) signaling pathway in the presence of an antagonist (AID 1259383; calls by dose curve; further: top concentration of the series differs between compounds; nearly all actives have a fitted effect of over 15% in size)
Procedure, shortened: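 Stably transfected VM7Luc4E2 reporter cells, kept 5 days in charcoal-stripped serum, received ICI-182,780 at 10.0nM final before compound addition. Following 22hr incubation at 37C and 5% CO2, luciferase signal was read by luminescence.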

[13] = qHTS assay to identify small molecule agonists of the estrogen receptor alpha (ER-alpha) signaling pathway in the presence of an antagonist - cell viability counter screen (AID 1259386);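 further: cells exposed to compounds for 22 h at 37 °C before the viability read; nearly all actives have a fitted effect of over 30% in size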; further: potency means the concentration at half of the fitted maximal effect; on activity change, negative = cytotoxicity: series mostly up to about 92 µM
Procedure, shortened: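 Viability counter screen using VM7Luc4E2 (full-length ER-alpha, four ERE-luciferase). The cells were treated with compounds alongside ICI-182,780 10.0nM for 22hr, and live-cell protease fluorescence was quantified with CellTiter-Fluor.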

[14] = target: Estrogen receptor beta (Homo sapiens) (UniProt Q92731); assay: qHTS assay to identify small molecule agonists of the estrogen receptor beta (ER-beta) signaling pathway (AID 1259377; active means well fitted activation curve with a large enough effect in the signal ratio in the repeat runs, not every such curve was filed as active; the % refers to the signal ratio)
Sequence of Estrogen receptor beta (Homo sapiens) (Q92731 whole entry, looked up): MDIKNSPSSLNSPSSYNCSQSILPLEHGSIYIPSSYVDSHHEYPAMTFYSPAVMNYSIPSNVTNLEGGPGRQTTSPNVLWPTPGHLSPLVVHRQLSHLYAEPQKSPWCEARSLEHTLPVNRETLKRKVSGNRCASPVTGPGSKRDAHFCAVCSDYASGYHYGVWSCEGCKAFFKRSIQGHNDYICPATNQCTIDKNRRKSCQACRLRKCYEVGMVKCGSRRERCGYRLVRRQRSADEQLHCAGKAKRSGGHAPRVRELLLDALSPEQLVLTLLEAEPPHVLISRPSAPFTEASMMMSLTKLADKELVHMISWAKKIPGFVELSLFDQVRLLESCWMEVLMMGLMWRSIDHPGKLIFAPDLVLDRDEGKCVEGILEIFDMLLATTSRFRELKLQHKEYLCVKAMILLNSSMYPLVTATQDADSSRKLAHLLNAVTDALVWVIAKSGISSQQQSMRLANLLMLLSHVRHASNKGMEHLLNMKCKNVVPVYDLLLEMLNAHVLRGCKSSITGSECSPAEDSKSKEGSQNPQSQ
Procedure, shortened: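 Read-out: beta-lactamase FRET fluorescence. Cell line: ER-beta-UAS-bla HEK293T in 2% charcoal-stripped FBS. Exposure: 16 hr at 37C. Substrate step: 2 h at room temperature.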

[15] = target: Estrogen receptor beta (Homo sapiens) (UniProt Q92731); assay: qHTS assay to identify small molecule antagonists of the estrogen receptor beta (ER-beta) signaling pathway (AID 1259378; active means well fitted inhibition curve with a large enough effect in the signal ratio in the repeat runs, not every such curve was filed as active; the % refers to the signal ratio; further: potency means the concentration at half of the fitted maximal effect)
Procedure, shortened: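 ER-beta-UAS-bla HEK293T (GripTite) cells in 2% charcoal-stripped FBS medium were preincubated 6 hr at 37C, dosed with compound, then stimulated with 1 nM E2 (final) for 16 hr; beta-lactamase reporter read by B/G FRET fluorescence after 2 hr substrate loading.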

[16] = qHTS assay to identify small molecule agonists or antagonists of the thyroid stimulating hormone receptor (TSHR) signaling pathway - wild type cell line counter screen (AID 1259384; calls by dose curve)
Procedure, shortened: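 Wild-type HEK293 cells were plated 18 h at 37 C/5% CO2, pin-dosed with compound plus Ro20-1724 medium, held 30 min at room temperature, then given cAMP-d2 and anti-cAMP-cryptate; fluorescence was read after 1 h. Fifteen concentrations, triplicate.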

[17] = target: Thyrotropin receptor (Homo sapiens) (UniProt P16473); assay: qHTS assay to identify small molecule antagonists of the thyroid stimulating hormone receptor (TSHR) signaling pathway (AID 1259385; calls by dose curve; further: nearly all actives have a fitted effect of over 20% in size)
Sequence of Thyrotropin receptor (Homo sapiens) (P16473 whole entry, looked up): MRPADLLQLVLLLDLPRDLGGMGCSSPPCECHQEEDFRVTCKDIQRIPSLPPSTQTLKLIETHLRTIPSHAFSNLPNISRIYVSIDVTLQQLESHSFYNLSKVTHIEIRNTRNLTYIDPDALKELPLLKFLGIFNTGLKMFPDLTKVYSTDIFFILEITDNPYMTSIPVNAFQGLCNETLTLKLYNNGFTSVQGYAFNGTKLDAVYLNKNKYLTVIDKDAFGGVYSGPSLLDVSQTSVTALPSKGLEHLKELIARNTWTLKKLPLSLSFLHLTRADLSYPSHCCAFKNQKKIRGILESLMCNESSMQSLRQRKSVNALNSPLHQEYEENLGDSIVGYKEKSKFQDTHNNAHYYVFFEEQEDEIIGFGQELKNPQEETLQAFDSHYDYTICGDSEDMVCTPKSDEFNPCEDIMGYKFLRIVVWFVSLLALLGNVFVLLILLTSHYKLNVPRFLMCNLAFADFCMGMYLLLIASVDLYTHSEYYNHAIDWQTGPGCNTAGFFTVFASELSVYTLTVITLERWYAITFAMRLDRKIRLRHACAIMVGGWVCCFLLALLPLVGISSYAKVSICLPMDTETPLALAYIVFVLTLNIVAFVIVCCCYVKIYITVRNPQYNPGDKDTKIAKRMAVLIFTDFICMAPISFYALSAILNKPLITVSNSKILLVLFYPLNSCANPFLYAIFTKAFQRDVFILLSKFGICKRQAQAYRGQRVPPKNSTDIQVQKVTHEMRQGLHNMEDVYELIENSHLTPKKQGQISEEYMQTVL
Procedure, shortened: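 TSHR-HEK293 cells were plated and held 18 h at 37C/5% CO2, then given compound plus Ro20-1724 and stimulated with TSH at 1.5 ng/mL final. After 30 min at room temperature, cAMP was detected with cAMP-d2/anti-cAMP-cryptate (1 h) by fluorescence.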

[18] = qHTS assay to identify small molecule agonists of the sonic hedgehog signaling (Shh) pathway (AID 1259368; calls by dose curve;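 further: NIH/3T3-derived 3T3Gli1-Luc cells carrying a stable Gli1-driven firefly luciferase reporter; series mostly up to about 92 µM; nearly all actives have a fitted effect of over 15% in size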)
Procedure, shortened: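 A Gli1 transcriptional response element controlled firefly luciferase in 3T3Gli1-Luc cells. Compounds and a positive control were added 4 hr after plating, and cells were incubated a further 24 hr at 37 C before luminescence detection.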

[19] = target: Androgen receptor (Homo sapiens) (UniProt P10275); assay: qHTS assay to identify small molecule antagonists of the androgen receptor (AR) signaling pathway using the MDA cell line in the presence of 0.5 nM R1881 (AID 1259243); further: nearly all actives have a fitted effect of over 50% in size
Sequence of Androgen receptor (Homo sapiens) (P10275 whole entry, looked up): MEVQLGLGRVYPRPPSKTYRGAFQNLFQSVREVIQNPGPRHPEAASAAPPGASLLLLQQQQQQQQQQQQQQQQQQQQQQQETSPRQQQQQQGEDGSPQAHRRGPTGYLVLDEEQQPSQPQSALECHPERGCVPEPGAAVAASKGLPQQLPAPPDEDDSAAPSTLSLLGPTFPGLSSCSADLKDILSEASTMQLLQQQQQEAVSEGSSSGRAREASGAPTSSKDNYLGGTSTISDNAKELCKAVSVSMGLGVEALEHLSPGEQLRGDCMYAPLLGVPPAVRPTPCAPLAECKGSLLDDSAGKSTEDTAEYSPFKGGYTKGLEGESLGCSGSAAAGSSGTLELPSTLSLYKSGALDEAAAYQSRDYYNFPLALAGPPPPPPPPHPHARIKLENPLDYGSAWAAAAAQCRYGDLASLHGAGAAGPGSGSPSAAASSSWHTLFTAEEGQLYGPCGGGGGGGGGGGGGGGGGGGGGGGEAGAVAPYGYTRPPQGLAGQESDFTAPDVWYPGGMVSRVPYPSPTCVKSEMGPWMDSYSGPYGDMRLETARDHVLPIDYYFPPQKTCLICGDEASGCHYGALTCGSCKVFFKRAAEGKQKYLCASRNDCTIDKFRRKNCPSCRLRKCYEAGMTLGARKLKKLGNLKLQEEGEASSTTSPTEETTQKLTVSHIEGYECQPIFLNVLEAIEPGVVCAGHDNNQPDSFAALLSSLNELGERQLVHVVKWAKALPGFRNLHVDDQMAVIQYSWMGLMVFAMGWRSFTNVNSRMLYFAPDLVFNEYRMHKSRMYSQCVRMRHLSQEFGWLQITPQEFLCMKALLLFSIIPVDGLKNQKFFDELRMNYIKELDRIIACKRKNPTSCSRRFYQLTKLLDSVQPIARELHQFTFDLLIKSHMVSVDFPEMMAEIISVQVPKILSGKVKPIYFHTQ
Procedure, shortened: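 Reporter cells cultured without CO2 receive test chemicals, then 0.5 nM R1881 final; after 16 hr at 37C, ONE-Glo is added and light output recorded.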

[20] = target: Androgen receptor (Homo sapiens) (UniProt P10275); assay: qHTS assay to identify small molecule agonists of the androgen receptor (AR) signaling pathway in the presence of an antagonist (AID 1259381; calls by dose curve; further: nearly all actives have a fitted effect of over 15% in size; further: potency means the concentration at half of the fitted maximal effect)
Procedure, shortened: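 Test compounds at 15 concentrations were incubated for 16hr with MDA-kb2 reporter cells in presence of 3.0uM nilutamide (final). Signal: ONE-Glo luciferase luminescence.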
On the % scale 0 is the no-effect control and ±100 the full control effect.

CNC(=O)CN(CCN(CCN(CC(=O)[O-])CC(=O)NC)CC(=O)[O-])CC(=O)[O-].O.[Gd+3]
inactive: Potency [1] | Potency [2] | Potency [3] | Potency [4] | Potency [5] | Potency [6] | Potency [7] | Potency [8] | Potency [9] | Potency [10] | Potency [11] | Potency [12] | Potency [13]

c1ccc(CNCCNCc2ccccc2)cc1
inactive: Potency [1] | Potency [2] | Potency [3] | Potency [4] | Potency [5] | Potency [6] | Potency [7] | Potency [14] | Potency [9] | Potency [10] | Potency [11] | Potency [12] | Potency [16] | Potency [17] | Potency [13]
active: Potency [15] 10.6 µM

CN1CCC(N(Cc2cccs2)c2ccccc2)CC1
inactive: Potency [1] | Potency [2] | PLD induction [3] -4.03% [at 7.66 µM] | Potency [4] | Potency [5] | Potency [6] | outcome [18] | Potency [14] | Potency [15] | Potency [9] | Potency [11] | Potency [12] | Potency [16] | Potency [17] | Potency [13]

Cc1cc(N)c2cc(NC(=O)Nc3ccc4nc(C)cc(N)c4c3)ccc2n1
inactive: Potency [1] | Potency [19] | Potency [4] | outcome [18] | Potency [14] | Potency [15] | Potency [9] | Potency [10] | Potency [20] | Potency [11] | Potency [13]

CN(Cc1ccc(C(C)(C)C)cc1)Cc1cccc2ccccc12
inactive: Potency [1] | Potency [2] | PLD induction [3] -0.504% [at 7.66 µM] | Potency [4] | Potency [6] | Potency [7] | outcome [18] | Potency [8] | Potency [14] | Potency [9] | Potency [12] | Potency [13]
active: Potency [10] 26.6 µM | Potency [11] 23.7 µM

CCCCC(=O)OCC(=O)[C@H]1[C@H](C)C[C@H]2[C@@H]3C[C@H](F)C4=CC(=O)C=C[C@]4(C)[C@@]3(F)[C@@H](O)C[C@@]21C
inactive: Potency [1] | Potency [2] | PLD induction [3] -1.62% [at 7.66 µM] | Potency [4] | Potency [6] | Potency [7] | outcome [18] | Potency [8] | Potency [14] | Potency [15] | Potency [9] | Potency [11] | Potency [12] | Potency [16] | Potency [17] | Potency [13]
active: Potency [20] 0.0067 µM

COc1cc2nc(N(C)CCCNC(=O)C3CCCO3)nc(N)c2cc1OC (stereo not given)
inactive: Potency [1] | Potency [3] | Potency [4] | Potency [5] | Potency [6] | Potency [7] | outcome [18] | Potency [14] | Potency [15] | Potency [10] | Potency [11] | Potency [12] | Potency [16] | Potency [17]
active: Potency [2] 23.7 µM | Potency [8] 13.3 µM | Potency [13] 23.7 µM

CC(CSC(=O)c1ccccc1)C(=O)N1C[C@@H](Sc2ccccc2)C[C@H]1C(=O)O (stereo not given in full)
inactive: viability change, negative = cytotoxic [1] 5.22% [at 19 µM] | Potency [2] | Potency [3] | activity change, negative = inhibition [4] 3.83% [at 19 µM] | activity change, negative = cytotoxicity [5] -1.25% [at 19 µM] | viability change, negative = cytotoxic [6] -5.51% [at 19 µM] | viability change, negative = cytotoxic [7] 1.29% [at 19 µM] | activity change, negative = inhibition [8] 9.12% [at 19 µM] | activation [14] -2.37% [at 19 µM] | activity, negative = inhibition [15] -3.38% [at 19 µM] | activity change, negative = cytotoxicity [9] 1.42% [at 19 µM] | activity change, negative = cytotoxicity [10] 0.0866% [at 19 µM] | activity change, negative = cytotoxicity [11] 5.8% [at 19 µM] | Potency [12] | cAMP activity change [16] 7.8% [at 18.9 µM, hits give high values] | activity change, negative = inhibition [17] -6.99% [at 19 µM] | activity change, negative = cytotoxicity [13] 3.85% [at 19 µM]
